Laboratory results taken from ChEMBL document CHEMBL3433997, “St. Jude Leishmania screening dataset” (2016).

What was measured:
Assay type in all cases: functional
[1] = biological target: Solute carrier family 2, facilitated glucose transporter member 1 (Homo sapiens) (UniProt P11166); test: ST_JUDE_LEISH: Cytotoxicity at 2uM final concentration against transgenic Leishmania Mexicana promastigotes LmGLUT1 that are glucose transport deficient and complemented with the human glucose transporter GLUT1. Activity is measured by DNA content using SYBR green in vitro
[2] = biological target: Hexose transporter 1 (Plasmodium falciparum) (UniProt O97467); test: ST_JUDE_LEISH: Cytotoxicity at 2uM final concentration against transgenic Leishmania Mexicana promastigotes LmPfHT that are glucose transport deficient and complemented with the Plasmodium falciparum hexose transporter. Activity is measured by DNA content using SYBR green in vitro
[3] = biological target: Glucose transporter (Leishmania mexicana) (UniProt O61059); test: ST_JUDE_LEISH: Cytotoxicity at 2uM final concentration against transgenic Leishmania Mexicana promastigotes LmGT2 that are glucose transport deficient and complemented with the L. Mexicana glucose transporter 2. Activity is measured by DNA content using SYBR green in vitro

Solute carrier family 2, facilitated glucose transporter member 1 (Homo sapiens), sequence (P11166 whole entry): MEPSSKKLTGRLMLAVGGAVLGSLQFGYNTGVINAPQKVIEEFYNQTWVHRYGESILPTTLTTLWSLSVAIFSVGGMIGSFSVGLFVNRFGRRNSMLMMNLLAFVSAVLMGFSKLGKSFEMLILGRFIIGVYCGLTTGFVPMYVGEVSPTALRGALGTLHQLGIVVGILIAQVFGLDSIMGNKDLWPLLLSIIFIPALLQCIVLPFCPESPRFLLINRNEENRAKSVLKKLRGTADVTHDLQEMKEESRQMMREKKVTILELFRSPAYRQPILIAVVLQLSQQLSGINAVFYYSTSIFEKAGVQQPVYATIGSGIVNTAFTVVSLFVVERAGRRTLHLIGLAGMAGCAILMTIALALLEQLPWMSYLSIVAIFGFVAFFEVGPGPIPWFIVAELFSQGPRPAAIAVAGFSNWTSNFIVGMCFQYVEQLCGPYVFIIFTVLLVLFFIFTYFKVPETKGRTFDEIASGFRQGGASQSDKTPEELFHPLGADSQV

Row | SMILES | inhibition [1] [%] | inhibition [2] [%] | inhibition [3] [%]
1 | Cc1cc(O)c(-c2ccc(S(=O)(=O)c3ccc(Cl)cc3)cc2)c(C)n1 | 0.09 | 0.81 | 1.44
2 | N=C(N)c1ccc(-c2cc3ccc(C(=N)N)cc3[nH]2)cc1 | 62.9 | 62.2 | 52.2
3 | CN(CCCCNC(=O)c1cc2ccccc2[nH]1)C1CC2(CCN(C(=O)OC(C)(C)C)CC2)c2ccccc21 (centres undefined) | -1.12 | -1.35 | -1.2
4 | O=[N+]([O-])c1cccc(-c2ccc(C=NNc3cc(N4CCCC4)nc(N4CCCC4)n3)o2)c1 | 3.39 | 3.17 | 3.82
5 | O=C(Nc1cccc(CN2CCCN(Cc3ccc4c(c3)OCO4)CC2)c1)c1ccc(-c2ccccc2)cc1 | 4.21 | 3.52 | 0.89
6 | O=S(=O)(NC1CCN(c2ccnc3cc(Cl)ccc23)C1)c1cccc(F)c1 (centres undefined) | 10.1 | 9.98 | 11.4
7 | CCCC(C)NC(=O)C(N)Cc1cccc(I)c1 (centres undefined) | 1.78 | -1 | 1.85
8 | CCc1ccc(CN(Cc2ccc(C)cc2)Cc2ccc(NC(C)=O)cc2)cc1 | 2.72 | 3.95 | 2.91
9 | CN(C)CCN(C)Cc1cccc(-c2ccc3c(Nc4ccc(F)cc4Cl)ccnc3c2)c1 | 1.88 | 4.55 | 12.7
10 | O=C(/C=C/c1ccc(Cl)c(Cl)c1)NCCCCCN1CCC(c2c[nH]c3c(-c4ccccc4)cccc23)CC1 | 0.48 | 4.3 | 3.07
11 | CC(C)(C)c1ccc(CNCC(C)(C)c2nc(-c3ccnc(N)n3)c(-c3ccc(Cl)c(O)c3)[nH]2)cc1 | 5.04 | 6.23 | 4.54
12 | COc1ccccc1N1CCN(C(C(=O)NCc2ccc(C)cc2)c2ccc(C)cc2)CC1 (centres undefined) | -0.68 | -0.64 | -2.75
13 | O=C(Cc1ccccc1)NC1CCN(c2ccnc3cc(Cl)ccc23)C1 (centres undefined) | 2.05 | 2.03 | 3.56
14 | CC(C)C[C@@H]1C(=O)N[C@H](C2Cc3ccccc3C2)C(=O)N1[C@@H](C(=O)O)c1ccc(F)cc1F | 1.91 | 2.13 | 0.39
15 | CCCC(C(=O)OCCNC)(c1ccccc1)c1ccccc1 | 1.4 | 0.51 | 0.81
16 | CN(C)CCOc1ccc(NC(=O)NC(C)(C)c2nc(-c3ccc(Cl)c(O)c3)c(-c3ccncc3)[nH]2)cc1 | -2.42 | -2.62 | -2.59
17 | O=C(Cn1c(SCc2cccc(F)c2F)cc(=O)c2ccccc21)N(CCn1ccnc1)Cc1ccc(-c2ccc(C(F)(F)F)cc2)cc1 | 5.51 | 5.78 | 2.82

Row | SMILES | inhibition [1] [%] | inhibition [2] [%] | inhibition [3] [%]
18 | OC(CNCc1ccccc1Oc1ccccc1)c1cc(Br)cs1 (centres undefined) | 4.37 | 3.03 | 3.26
19 | Cc1ncccc1C(=O)Nc1cccc(-c2cccc(-c3nc4cc(C(F)(F)F)ccc4[nH]3)c2)c1 | 0.73 | 1.25 | -2.48
20 | O=C(NCCCCN1CCC(c2cccc3ccccc23)CC1)c1ccc(-c2ccc(C(F)(F)F)cn2)cc1 | 2.62 | 3.84 | 1.69
21 | CCCCCN1CCCC(CNS(=O)(=O)c2ccc(C(=O)Nc3ccc(C(F)(F)F)cc3)cc2)C1 (centres undefined) | -1.01 | -0.37 | -0.42
22 | Cc1nc(C)c(-c2ccc(Br)cc2)c(O)c1Br | -0.12 | -1.35 | -2.85
23 | CS(=O)(=O)CCNCc1ccc(-c2ccc3c(Nc4ccc(Cl)cc4F)ccnc3c2)o1 | 2.59 | 3.39 | 4.36
24 | Cc1cc(N[C@@H](Cc2ccccc2)C(=O)NCCCOC(C)C)nc(NCCc2ccc(F)cc2)n1 | 5.75 | 2.58 | 0.38
25 | Cc1ccc2sc(N3CCN(C(=O)c4ccc([N+](=O)[O-])o4)CC3)nc2c1C | 44.5 | 44.3 | 13.7
26 | CN(C)c1ccc(NC(=O)Nc2ccnc3ccc(Br)cc23)cc1 | 2.25 | 3.91 | 0.43
27 | COc1ccc(-c2nnc(Sc3ccc(C#N)c([N+](=O)[O-])c3)n2CC(C)C)cc1 | 0.96 | 3.46 | 1.92
28 | CCc1ccc(OCCCON2C(=N)N=C(N)NC2(C)C)cc1 | -1.61 | 1.92 | 3.21
29 | Nc1ncc(-c2ccsc2)c2ccc(-c3cc(NCc4ccccc4)ncn3)cc12 | 10.1 | 8.31 | 7.39
30 | CC(C)NCc1ccc(-c2ccc(-c3nc4cc(C(F)(F)F)ccc4[nH]3)cc2)cc1 | 1.09 | -1.61 | 2.69
31 | CN1CCCN(Cc2cccc(-c3cccc(NC(=O)c4ccc(C#N)cc4)c3)c2)CC1 | 11 | 7.28 | 6.98
32 | COc1ccc2c(=NN=Cc3ccccc3F)cc(C)[nH]c2c1 | 1.77 | 1.74 | 0.39
33 | Oc1cc(NCCCNC2CCc3c(Cl)cc(Cl)cc32)nc2ccccc12 (centres undefined) | 0.63 | 0.11 | 3.08
